Consider 48 molecules from PubChem BioAssay AID623870 (Broad Institute, 2012).

The whole screen tested about 390,000 compounds, of which about 2,600 (0.67%) were called active. Shown is part of a subset that was picked to be rich in actives. Values without a mark were called inactive.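 How the source made its calls: active means mean inhibition of replicates at least 50% and at least half of replicates each reaching 50%; inconclusive means half or more replicates reach 50% but mean below 50%; inactive means the rest.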

The assay deals with Transforming acidic coiled-coil-containing protein 3 (Homo sapiens) (UniProt Q9Y6A5). In words: disruptors of ARNT/TACC3 protein interaction, primary screen, biochemical, AlphaScreen, single concentration (AID 623870).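 Further: 0% = complete ARNT plus TACC3 wells and 100% = ARNT alone without TACC3.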 The note with it: AlphaScreen His-ARNT PAS-B/GST-TACC3 binding, luminescence; at 9.99 µM; active compounds read high; TACC3 fragment carries E629A point mutation. (Alpha assays give light when donor and acceptor beads are brought close together.)
The inhibition is the change of the read-out against control, counted positive when it falls. With `COc1ccc(S(=O)(=O)N2CCOCC2)c(C)c1C`, the inhibition was -0.167%.
Under `O=C(NNc1nc(N2CCCC2)nc(N2CCCC2)n1)c1ccccc1` stands -2.38%.
Under `Cc1ccccc1NC(=O)CSc1ccc2nnc(-c3ccccn3)n2n1` stands 48% (active); under `Cc1ccc(-c2ccc(/C=C(\C#N)C(N)=S)o2)c([N+](=O)[O-])c1`, 1.03%; under `CC1=C(C(=O)OC2CCCCC2)C(c2cccnc2)n2ncnc2N1` (stereo not drawn), -3.41%.
Under `O=C(C[C@@H]1CC[C@@H]2[C@H](COC[C@@H](O)CN2Cc2ccc(F)cc2)O1)NCc1ccncn1` stands -1.34%; under `COC1=C(N2CCOCC2)C(=O)c2ccccc2C1=O`, 60.4% (active).
As to `COCC#Cc1cnc2c(c1)C(=O)N([C@@H](C)CO)C[C@@H](C)[C@@H](CN(C)C(=O)Nc1ccc(OC)cc1)O2`, the inhibition is 4.88%.
Under `COc1c(O)cc2oc(-c3ccc(O)c(O)c3)cc(=O)c2c1O` stands 36.8% (active); under `C[C@H](CO)N1C[C@H](C)[C@H](CN(C)C(=O)NC2CCCCC2)Oc2c(NC(=O)C3CC3)cccc2C1=O`, -12.2%; under `O=C(C[C@H]1CC[C@H]2[C@@H](COC[C@@H](O)CN2Cc2ccccc2F)O1)NCc1ccccc1F`, -10%.
Under `CCC(=O)Nc1ccc2c(c1)OC[C@H](C)N(C(=O)c1ccncc1)C[C@H](C)[C@H](OC)CN(C)C2=O` stands 6.95%; under `COc1cccc(-c2coc3cc4oc(=O)c(CC(=O)O)c(C)c4cc23)c1`, 17.2%.
Regarding `Cc1ccccc1CSc1nnc(-c2cccnc2)n1N`, the inhibition was -2.01%.
To `COc1cc(-c2nnc(NC(=O)C3=COCCO3)o2)cc(OC)c1OC` belongs 45.2% (active).
Under `Cc1oc2c(C)c3oc(=O)c(CC(=O)N[C@@H](CC(C)C)C(=O)N[C@@H](Cc4ccccc4)C(=O)O)c(C)c3cc2c1C` stands 2.61%; under `CC1(c2ccc(Cl)cc2Cl)NC(=O)N(CC(=O)Nc2cccnc2Cl)C1=O` (stereo not drawn), 0.909%.
Under `COC(=O)C1=C(C)Nc2ncnn2C1c1cccnc1` (stereo not drawn) stands 18.7% (active); under `COCCNC(=O)C(OC(=O)c1cccs1)c1ccc(F)cc1` (stereo not drawn), -9.93%; under `CO[C@H]1CN(C)C(=O)c2ccc(NC(=O)c3ccc4c(c3)OCO4)cc2OC[C@@H](C)NC[C@@H]1C`, -11.2%.
Turning to `COc1ccccc1-c1cccc(-c2nc(C(=O)N3CCN(C)CC3)cc3c2[C@H](CCO)N([S@@](=O)C(C)(C)C)C3)c1`, the inhibition was 51.3% (active).
To `COCC(=O)N1[C@H](CNC(=O)c2ccccn2)[C@H](c2ccccc2)[C@@H]1CO` belongs 0.322%.
Regarding `C[C@@H](NC(=O)C[C@@H]1C[C@H]2c3cc(NC(=O)C4CCC4)ccc3O[C@H]2[C@@H](CO)O1)c1ccccc1`, the inhibition is -9.96%.
As for `O=C(Nc1cc(F)ccc1F)N1CCCCN2[C@H](C1)[C@H](c1ccc(-c3cccnc3)cc1)[C@@H]2CO`, the inhibition was -4.21%.
As to `COc1cccc(NC(=O)Nc2ccc3c(c2)C(=O)N(C)C[C@@H](OC)[C@H](C)CN(CC2CC2)[C@H](C)CO3)c1`, the inhibition was -0.496%.
Under `COCCNC(=O)Cn1cc(C(=O)c2cccs2)c2ccccc21` stands -1.09% (active); under `O=C1c2ccccc2-c2ncnc3c(N4CCOCC4)cc(N4CCOCC4)c1c23`, 11.8%.
As for `COc1ccccc1S(=O)(=O)N1CC[C@H]2[C@@H](CO)N(C)c3ccc(C#Cc4ccccc4)cc3[C@H]21`, the inhibition was 9.34%.
As for `Cc1ccccc1N1CCN(C(=O)c2cccnc2)CC1`, the inhibition is -7.09%.
Under `CN(C)Cc1cn(CC[C@H]2CC[C@H](NS(=O)(=O)c3ccccc3)[C@@H](CO)O2)nn1` stands -3.47%; under `CC(C)NC(=O)Nc1ccc2c(c1)CC(=O)N([C@@H](C)CO)C[C@@H](C)[C@H](CN(C)CC1CC1)O2`, -5.56%; under `O=C(Cc1ccncc1)NCC[C@H]1CC[C@@H](NC(=O)Nc2ccc(Cl)cc2)[C@@H](CO)O1`, 13.7%.
To `Cc1ccc(S(=O)(=O)NCC[C@H]2CC[C@@H](NS(=O)(=O)c3ccccc3Cl)[C@H](CO)O2)cc1` belongs 2.36%; to `CCCC(=O)Nc1ccc2c(c1)C(=O)N(C)C[C@@H](OC)[C@@H](C)CN(Cc1cncnc1)[C@@H](C)CO2`, -2.89%.
As for `O=C(CC1CC1)N1[C@H](CO)[C@@H]2c3ccccc3N(S(=O)(=O)c3ccc(F)cc3)C[C@@H]21`, the inhibition was -6.11%.
To `CN1CCN(C(=O)c2cc3c(c(-c4cccc(-c5ccc(C(=O)N(C)C)cc5)c4)n2)[C@@H](CCO)N([S@](=O)C(C)(C)C)C3)CC1` belongs -5.08%; to `Oc1cccc(/C=N/Nc2ccc(Cl)nn2)c1O`, 53.7% (active).
Under `O=C(N[C@@H]1CC[C@H](CCn2cc(-c3ccccc3)nn2)O[C@H]1CO)c1cnccn1` stands 4.06%.
Under `Cc1ccsc1/C=N/NC(=O)Cc1cc(=O)[nH][nH]1` stands 1.12%; under `Cc1ccc(C(=O)Nc2ccc(C)c(S(=O)(=O)N(C)C)c2)s1`, -4.57%; under `O=C(CSc1ccc(-c2ccc(-n3cccn3)cc2)nn1)Nc1ccc([N+](=O)[O-])cc1`, -19.4%.
In the case of `CCN(CC)c1ccc(/C=N/NC(=O)c2cnccn2)c(O)c1`, the inhibition was 53.5% (active).
Under `CO[C@@H]1CC[C@@H]2CCOc3ccc(C#N)cc3C(=O)N(C)C[C@@H](C)C(=O)N(C)C[C@@H]1O2` stands -7.05%.
Under `O=C(Nc1cc(F)ccc1F)N1C[C@H]2[C@@H](c3ccccc31)[C@@H](CO)N2CC1CCCC1` stands -1.12%.
Take `COc1ccccc1-c1cnc2c(c1)C(=O)N([C@H](C)CO)C[C@H](C)[C@H](CN(C)Cc1cccnc1)O2`: the inhibition was 29.4%.
Under `Nc1nnnn1/N=C/c1cc([N+](=O)[O-])ccc1O` stands 75.7% (active); under `CCCC#Cc1ccc2c(c1)O[C@@H](CN(C)C(=O)CC)[C@@H](C)CN([C@H](C)CO)S2(=O)=O`, 5.6%; under `C[C@@H]1CN([C@@H](C)CO)C(=O)c2cc(C#CC3CCCCC3)cnc2O[C@H]1CN(C)S(=O)(=O)c1ccccc1`, 10.2%.
